PLAP act: activates human placental alkaline phosphatase. hit rate 1.2% among 96,000. P05187. purified PLAP enzyme, luminescent substrate read-out; hits give high values. activation fold at 20 µM. AID 696; in the data active = activation fold above about 2
D1 allo mod: allosterically modulates the human D1 dopamine receptor. P21728. HEK293 D1, CRE-luciferase, dopamine EC30 potentiation; actives deviate in either direction. hit rate 5.9% among 58,000. B-score at 10 µM. AID 641;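 active = luminescence count or its row- and column-corrected plate score outside the 99.7% band of the plate's sample wells, on either side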
DAT uptake mod: human DAT dopamine uptake with cocaine, either direction. Q01959. LLC-PK1 hDAT cells, [14C]-dopamine uptake with cocaine IC80; actives deviate in either direction. B-score at 10 µM. hit rate 1.3% among 110,000. AID 449768;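 active = Z score or B-score, a plate-position-corrected score, falls beyond the plate's 99.7% confidence bounds, in either direction; inactive = both scores lie inside the 99.7% bounds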
Target sequence (Q01959 whole entry, looked up): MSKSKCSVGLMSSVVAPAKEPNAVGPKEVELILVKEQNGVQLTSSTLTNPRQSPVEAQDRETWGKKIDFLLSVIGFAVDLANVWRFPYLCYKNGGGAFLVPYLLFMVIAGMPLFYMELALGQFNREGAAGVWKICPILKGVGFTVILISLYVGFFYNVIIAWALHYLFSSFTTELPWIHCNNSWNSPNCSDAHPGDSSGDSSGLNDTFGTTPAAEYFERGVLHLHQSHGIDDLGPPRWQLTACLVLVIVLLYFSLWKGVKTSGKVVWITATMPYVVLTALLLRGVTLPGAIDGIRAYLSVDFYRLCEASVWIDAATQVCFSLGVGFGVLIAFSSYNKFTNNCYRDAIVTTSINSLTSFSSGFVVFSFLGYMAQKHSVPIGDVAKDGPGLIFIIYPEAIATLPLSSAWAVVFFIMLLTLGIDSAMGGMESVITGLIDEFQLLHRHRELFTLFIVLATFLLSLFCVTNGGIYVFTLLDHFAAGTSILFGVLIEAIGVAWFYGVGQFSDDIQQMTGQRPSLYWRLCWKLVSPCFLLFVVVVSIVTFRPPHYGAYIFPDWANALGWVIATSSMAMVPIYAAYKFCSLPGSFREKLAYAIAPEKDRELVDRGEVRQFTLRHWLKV
PostGolgi yeast: growth inhibition of a yeast mutant, post-Golgi transport screen; post-Golgi transport phenotypic cell assay; inhibition, % at 10 µM; hit rate 0.9% among 98,000; AID 739;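 note: yeast cells grown in 1536-well plates; yeast grown about 18 h at 30C before absorbance read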
PostGolgi ctrl: inhibits growth of the yeast control strain; efflux-deficient yeast background strain, growth absorbance A615, 16 h; inhibition, % at 10 µM; hit rate 5% among 98,000
Cav32 inh: human Cav3.2 channel inhibition, primary screen | O95180 | Cav3.2-expressing cells, Fluo-4 calcium fluorescence FDSS; hits give low values | B-score at 10 µM | hit rate 4% among 100,000;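 active = single-dose well whose peak fluorescence ratio is a statistical outlier from its plate by either plate-standardised score or position-corrected B-score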
D1 mod confirm: confirmation of human D1 dopamine receptor allosteric modulators; shares compounds with D1 allo mod; HEK293 D1 CRE-luciferase, dopamine EC30 potentiation; hits give high values; luminescence at 10 µM; hit rate 88% among 2,200; AID 642;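 active = luminescence in either of two replicates above the same-plate mean plus 3 SD of the low-dose dopamine control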
D1 ag no DA: secondary test of D1 modulators: activity without dopamine | HEK293 D1 CRE-luciferase, luminescence, no dopamine; hits give high values | AID 646 | shares compounds with D1 allo mod | luminescence at 10 µM | hit rate 0.8% among 1,900; in the data active = luminescence above about 3900
Isoprot counter: alters isoproterenol CRE-luciferase response in HEK293 cells; HEK293 D1 CRE-luciferase, isoproterenol EC30 counter-screen; calls only at 10 µM; AID 647; shares compounds with D1 allo mod; hit rate 63% among 2,200;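 active = luminescence in either replicate above plate mean of wells with a partly effective reference agonist dose plus 3 SD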;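 note: isoproterenol raises cAMP through native beta-adrenoceptor Gs so signal bypasses D1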
Of the large screens only hits and unclear results are named; the others gave an inactive call (follow-up assays come after a bar, where shown). In the library only some 12% were active in any assay of this set; here they are far more common. Cut-off read from the data, not from the text of the source, unless noted: active = inhibition above about 30%; inactive = the rest.

CCn1nnc(-c2ccccc2NC(=O)c2cc(OC)c(OC)c(OC)c2)n1	D1 allo mod 5.48 | D1 mod confirm 16052 | D1 ag no DA inactive | Isoprot counter active
CCNc1nc(NCC)nc(C(=O)Nc2ccccc2)n1	none (no result: D1 allo mod)
CCSc1ncc(Cl)c(C(=O)Nc2ccc(S(=O)(=O)Nc3onc(C)c3C)cc2)n1	D1 allo mod 5.6 | D1 mod confirm 11540 | D1 ag no DA inactive | Isoprot counter inactive
CCCn1nc(NC(=O)c2ccncc2)c2cc3ccccc3nc21	D1 allo mod 8.4 (no result: Cav32 inh) | D1 mod confirm 12660 | Isoprot counter active
O=C(c1ccc(COc2c(F)c(F)cc(F)c2F)o1)N1CCN(c2ccc(Cl)cc2)CC1	none
CCOC(=O)c1sc(NC(=O)CSc2nc3c(c(=O)n2-c2ccc(F)cc2)SCC3)c(C(=O)OCC)c1C	none (no result: PLAP act, D1 allo mod, PostGolgi yeast, PostGolgi ctrl)
CN(Cc1ccccc1)c1nc2c(c(=O)[nH]c(=O)n2C)n1CCCc1ccccc1	D1 allo mod 5.1 | D1 mod confirm 12224 | D1 ag no DA inactive | Isoprot counter active
CCOC(=O)c1c(NC(=O)CC)sc(C(C)=O)c1C	D1 allo mod 16 (no result: Cav32 inh) | D1 mod confirm 12336 | D1 ag no DA inactive | Isoprot counter active
CCNc1nc(NCC)nc(OCCOC(=O)c2ccccc2)n1	D1 allo mod 6.86 | D1 mod confirm 16012 | D1 ag no DA inactive | Isoprot counter active
Cc1ccc(C2=CC(c3ccc(C)cc3)n3ncnc3N2)cc1 (stereo not drawn)	none (no result: PLAP act, D1 allo mod, PostGolgi yeast, PostGolgi ctrl)
Cc1ccc(C2NC(=O)c3c(sc4c3CCN(C)C4)N2)s1 (stereo not drawn)	none
Cn1c(=O)[nH]c(=O)c2[nH]c(N(Cc3ccccc3)Cc3ccccc3)nc21	D1 allo mod 8.4 | D1 mod confirm 16252 | Isoprot counter active
O=C(CCn1c(=O)oc2ccccc21)Nc1cccc(Cl)c1	D1 allo mod 14 | D1 mod confirm inactive | D1 ag no DA inactive | Isoprot counter inactive
O=C(O)C12CC3CC(C1)CC(n1cnc(Cl)n1)(C3)C2	none
O=C(OCc1ccc2c(c1)OCO2)c1ccc(S(=O)(=O)N2CCCC2)cc1	none
N#Cc1nc(-c2cccs2)oc1NCC1CCCO1 (stereo not drawn)	D1 allo mod 12.9, PostGolgi ctrl 38.9 | D1 mod confirm 18624 | Isoprot counter inactive
COc1cc2c(cc1OC)-c1cc(OCc3cccnc3)nc(=O)n1CC2	D1 allo mod 18.6 | D1 mod confirm 25704 | D1 ag no DA inactive | Isoprot counter active
CCOCCn1c(N(C)Cc2ccccc2)nc2c1c(=O)[nH]c(=O)n2C	none (no result: D1 allo mod)
Cc1cc2n(n1)C(c1ccc3c(c1)OCO3)Nc1c(C)cccc1-2 (stereo not drawn)	D1 allo mod 12, DAT uptake mod 3.5 | D1 mod confirm 13912 | D1 ag no DA inactive | Isoprot counter active
Oc1[nH]c2ccccc2c1C1=NCCCC1	none
CSc1nncc(-c2ccc(F)c(F)c2)n1	D1 allo mod 4.4 | D1 mod confirm 11748 | D1 ag no DA inactive | Isoprot counter inactive
Cc1cc(C(=O)Nc2ccc(C(=O)O)cc2)c(-c2ccccc2)o1	D1 allo mod 2.5 | D1 mod confirm 7724 | D1 ag no DA inactive | Isoprot counter active
CCOC(=O)c1nn(-c2ccccc2C)c(=O)c(C#N)c1C	D1 allo mod 3.11 | D1 mod confirm 9504 | Isoprot counter inactive
CCn1c(C)cc2c(c1=O)C(c1ccccc1)C(C(=O)OC)=C(N)O2 (stereo not drawn)	none (no result: D1 allo mod)
Cc1ccccc1Cn1c(-c2cncs2)nc2ccccc21	D1 allo mod 13.7, PostGolgi ctrl 35.4 | D1 mod confirm 20248 | Isoprot counter active
c1ccc(CN2CCN(c3nc(N4CCOCC4)c4ccccc4n3)CC2)cc1	none (no result: PLAP act, D1 allo mod, PostGolgi yeast, PostGolgi ctrl)
Cc1nnc(SCc2ccc(Cl)cc2)n1CC1CCCO1 (stereo not drawn)	none
C=CCNc1sc(C(=O)c2ccc(C)cc2)c(N)c1C#N	none (no result: D1 allo mod)
c1cn(-c2ncnc3sc4c(c23)CCCC4)cn1	none (no result: PostGolgi yeast, PostGolgi ctrl)
Cc1nc2sc(C(c3ccccc3)N3CCN(c4ccccc4F)CC3)c(O)n2n1 (stereo not drawn)	none
CCN(CC)C(=O)CSc1nnc([C@H](CCSC)NC(=O)OC(C)(C)C)o1	none
